Measurements as given in paper PMC7862700, “An all-to-all approach to the identification of sequence-specific readers for epigenetic DNA modifications on cytosine”.

How the values were obtained:
Assay in all cases: DAPPL (digital affinity profiling via proximity ligation, sequencing); 10 mM Tris-HCl pH 7.5, 50 mM NaCl, 1 mM DTT, 4% glycerol, room temperature, 30 min; GST-TFs on glutathione beads, 16-mer random dsDNA library, 0.1% formaldehyde crosslink after washing; high values mean tight binding
Settings in all cases: protein: recombinant; tags: N-terminal GST; dsDNA, one strand shown
FLI1 = target: T1, FLI1 (Homo sapiens, UniProt Q01543 1-452)
T1 sequence: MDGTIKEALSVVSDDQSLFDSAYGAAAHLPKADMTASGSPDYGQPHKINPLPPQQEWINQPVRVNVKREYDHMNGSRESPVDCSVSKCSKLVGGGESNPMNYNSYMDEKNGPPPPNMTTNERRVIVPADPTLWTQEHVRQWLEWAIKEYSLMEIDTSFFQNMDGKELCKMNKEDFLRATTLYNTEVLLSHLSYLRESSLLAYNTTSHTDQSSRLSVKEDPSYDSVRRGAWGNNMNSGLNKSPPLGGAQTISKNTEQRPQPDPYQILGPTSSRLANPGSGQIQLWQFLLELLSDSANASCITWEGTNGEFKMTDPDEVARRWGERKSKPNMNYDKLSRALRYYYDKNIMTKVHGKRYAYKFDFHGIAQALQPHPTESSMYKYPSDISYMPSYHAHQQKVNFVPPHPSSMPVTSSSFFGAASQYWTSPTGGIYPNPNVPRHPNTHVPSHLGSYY
In short: (§1)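 Binding signal is defined as a hexamer's read frequency for one factor over its frequency for the tag-only sample. To obtain reads, GST-fused human transcription factors were expressed in yeast, captured on glutathione beads, barcoded with DNA and pooled with that sample. Pools met 200 nmole of a 16-mer random double-stranded DNA library in Tris/NaCl/DTT/glycerol buffer for 30 min at room temperature before washing, 0.1% formaldehyde crosslinking, proximity ligation (BsaI/T4 ligase, 1 h, 37 °C), PCR and Illumina NextSeq500 sequencing.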

ELK1 = target: T2, ELK1 (Homo sapiens, UniProt P19419 1-428)
T2 sequence: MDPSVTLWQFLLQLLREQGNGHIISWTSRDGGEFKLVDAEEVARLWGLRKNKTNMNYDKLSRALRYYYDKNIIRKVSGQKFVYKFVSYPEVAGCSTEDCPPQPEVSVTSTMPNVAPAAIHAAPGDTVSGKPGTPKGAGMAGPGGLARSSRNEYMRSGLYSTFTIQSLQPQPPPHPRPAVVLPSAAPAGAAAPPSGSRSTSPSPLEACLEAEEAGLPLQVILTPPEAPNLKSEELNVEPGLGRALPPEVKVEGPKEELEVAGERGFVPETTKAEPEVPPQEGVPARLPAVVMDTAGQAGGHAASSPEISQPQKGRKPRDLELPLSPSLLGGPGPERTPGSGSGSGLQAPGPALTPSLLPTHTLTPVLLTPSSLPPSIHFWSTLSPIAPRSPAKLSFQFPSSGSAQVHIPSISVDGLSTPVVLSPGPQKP
In short: as §1

ERG = target: T3, ERG (Homo sapiens, UniProt P11308 1-479)
T3 sequence: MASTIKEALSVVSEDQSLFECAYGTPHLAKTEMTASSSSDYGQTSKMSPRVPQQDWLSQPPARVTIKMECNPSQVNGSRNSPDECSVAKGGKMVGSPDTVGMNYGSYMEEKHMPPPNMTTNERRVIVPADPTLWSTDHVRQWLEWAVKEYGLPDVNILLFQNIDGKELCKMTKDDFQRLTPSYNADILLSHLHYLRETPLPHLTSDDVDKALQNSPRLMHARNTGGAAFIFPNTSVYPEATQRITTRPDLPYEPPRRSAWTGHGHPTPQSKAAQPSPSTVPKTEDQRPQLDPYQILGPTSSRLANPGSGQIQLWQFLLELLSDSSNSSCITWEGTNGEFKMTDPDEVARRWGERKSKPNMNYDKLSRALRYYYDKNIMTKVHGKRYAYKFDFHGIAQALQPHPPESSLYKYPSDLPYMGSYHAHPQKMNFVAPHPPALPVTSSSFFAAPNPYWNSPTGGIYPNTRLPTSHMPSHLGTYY
In short: as §1

EHF = target: T4, EHF (Homo sapiens, UniProt Q9NZC4 1-300)
T4 sequence: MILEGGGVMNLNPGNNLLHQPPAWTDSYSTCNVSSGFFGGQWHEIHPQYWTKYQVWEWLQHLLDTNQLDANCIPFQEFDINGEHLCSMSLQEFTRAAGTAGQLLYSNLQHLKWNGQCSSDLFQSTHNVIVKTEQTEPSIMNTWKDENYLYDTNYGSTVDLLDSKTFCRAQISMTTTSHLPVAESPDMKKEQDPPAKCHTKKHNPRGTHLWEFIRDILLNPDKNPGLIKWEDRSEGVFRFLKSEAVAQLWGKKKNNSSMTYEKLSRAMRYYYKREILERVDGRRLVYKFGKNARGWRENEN
In short: as §1

SPI1 = SPI1 (Homo sapiens, UniProt P17947 1-270)
In short: as §1

SPIB = SPIB (Homo sapiens, UniProt Q01892 1-262)
In short: as §1

ELK3 = target: T5, ELK3 (Homo sapiens, UniProt P41970 1-407)
T5 sequence: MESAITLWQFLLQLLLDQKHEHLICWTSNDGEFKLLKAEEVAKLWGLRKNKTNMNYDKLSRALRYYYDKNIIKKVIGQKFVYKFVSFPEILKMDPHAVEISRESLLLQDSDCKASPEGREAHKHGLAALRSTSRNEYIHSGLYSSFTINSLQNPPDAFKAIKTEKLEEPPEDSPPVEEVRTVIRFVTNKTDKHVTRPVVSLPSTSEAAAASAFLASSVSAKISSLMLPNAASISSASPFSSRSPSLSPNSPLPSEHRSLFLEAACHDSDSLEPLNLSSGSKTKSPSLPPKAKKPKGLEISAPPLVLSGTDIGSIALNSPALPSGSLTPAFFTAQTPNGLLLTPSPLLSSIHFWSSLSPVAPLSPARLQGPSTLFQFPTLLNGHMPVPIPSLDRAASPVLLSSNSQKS
In short: as §1

ETV5 = ETV5 (Homo sapiens, UniProt P41161 1-510)
In short: as §1

SPIC = target: T6, SPIC (Homo sapiens, UniProt Q8N5J4 1-248)
T6 sequence: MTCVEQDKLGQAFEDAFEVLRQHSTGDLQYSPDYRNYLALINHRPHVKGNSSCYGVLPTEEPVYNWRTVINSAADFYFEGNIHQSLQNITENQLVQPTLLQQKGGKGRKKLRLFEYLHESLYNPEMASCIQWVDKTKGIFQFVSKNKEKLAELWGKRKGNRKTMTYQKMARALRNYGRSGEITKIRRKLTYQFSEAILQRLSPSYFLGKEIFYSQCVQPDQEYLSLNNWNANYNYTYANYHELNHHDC
In short: as §1

ELF4 = ELF4 (Homo sapiens, UniProt Q99607 1-663)
In short: as §1

ETV1 = ETV1 (Homo sapiens, UniProt P50549 1-477)
In short: as §1

ETS2 = target: T7, ETS2 (Homo sapiens, UniProt P15036 1-469)
T7 sequence: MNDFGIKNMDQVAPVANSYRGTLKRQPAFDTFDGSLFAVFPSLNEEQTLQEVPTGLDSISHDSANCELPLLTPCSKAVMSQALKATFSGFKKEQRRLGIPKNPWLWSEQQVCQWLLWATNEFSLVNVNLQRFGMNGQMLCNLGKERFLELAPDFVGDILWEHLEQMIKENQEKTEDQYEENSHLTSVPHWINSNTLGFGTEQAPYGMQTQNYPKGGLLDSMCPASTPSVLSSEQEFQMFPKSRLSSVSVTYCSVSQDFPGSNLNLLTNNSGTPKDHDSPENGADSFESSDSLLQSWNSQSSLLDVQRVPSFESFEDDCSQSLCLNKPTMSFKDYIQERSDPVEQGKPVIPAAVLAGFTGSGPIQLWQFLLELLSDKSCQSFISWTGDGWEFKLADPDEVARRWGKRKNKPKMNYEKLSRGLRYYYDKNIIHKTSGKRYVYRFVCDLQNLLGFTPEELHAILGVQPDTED
In short: as §1

SPDEF = target: T8, SPDEF (Homo sapiens, UniProt O95238 1-335)
T8 sequence: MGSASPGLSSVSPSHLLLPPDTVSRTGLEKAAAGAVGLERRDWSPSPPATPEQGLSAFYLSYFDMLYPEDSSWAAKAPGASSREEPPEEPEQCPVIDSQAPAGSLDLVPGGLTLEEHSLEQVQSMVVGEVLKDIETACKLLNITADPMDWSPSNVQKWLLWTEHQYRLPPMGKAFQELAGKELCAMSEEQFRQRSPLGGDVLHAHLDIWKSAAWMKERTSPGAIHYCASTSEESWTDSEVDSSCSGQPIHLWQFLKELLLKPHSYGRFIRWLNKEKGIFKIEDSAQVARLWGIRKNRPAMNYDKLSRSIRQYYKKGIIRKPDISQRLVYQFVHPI
In short: as §1

ETV3 = target: T9, ETV3 (Homo sapiens, UniProt P41162-2 1-143)
T9 sequence: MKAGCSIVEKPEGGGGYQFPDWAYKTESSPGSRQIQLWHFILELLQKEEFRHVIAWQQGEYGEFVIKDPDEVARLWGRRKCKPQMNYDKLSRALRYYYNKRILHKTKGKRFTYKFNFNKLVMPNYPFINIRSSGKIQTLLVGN
In short: as §1

ETV6 = ETV6 (Homo sapiens, UniProt P41212 1-452)
In short: as §1

ETV1, sequence (P50549 whole entry): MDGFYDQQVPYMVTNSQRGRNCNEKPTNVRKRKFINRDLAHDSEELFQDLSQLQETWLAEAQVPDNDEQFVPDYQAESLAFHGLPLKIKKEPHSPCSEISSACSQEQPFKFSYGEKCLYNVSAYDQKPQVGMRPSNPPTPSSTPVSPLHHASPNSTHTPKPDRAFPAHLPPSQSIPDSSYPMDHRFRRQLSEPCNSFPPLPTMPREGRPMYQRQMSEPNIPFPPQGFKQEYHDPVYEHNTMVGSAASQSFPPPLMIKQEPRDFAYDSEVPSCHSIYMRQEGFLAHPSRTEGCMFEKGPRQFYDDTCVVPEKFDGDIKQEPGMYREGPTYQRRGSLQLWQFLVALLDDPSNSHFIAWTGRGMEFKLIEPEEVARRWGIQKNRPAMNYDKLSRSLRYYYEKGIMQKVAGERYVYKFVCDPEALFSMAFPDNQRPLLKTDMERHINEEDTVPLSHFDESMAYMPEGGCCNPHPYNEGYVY
ETV6, sequence (P41212 whole entry): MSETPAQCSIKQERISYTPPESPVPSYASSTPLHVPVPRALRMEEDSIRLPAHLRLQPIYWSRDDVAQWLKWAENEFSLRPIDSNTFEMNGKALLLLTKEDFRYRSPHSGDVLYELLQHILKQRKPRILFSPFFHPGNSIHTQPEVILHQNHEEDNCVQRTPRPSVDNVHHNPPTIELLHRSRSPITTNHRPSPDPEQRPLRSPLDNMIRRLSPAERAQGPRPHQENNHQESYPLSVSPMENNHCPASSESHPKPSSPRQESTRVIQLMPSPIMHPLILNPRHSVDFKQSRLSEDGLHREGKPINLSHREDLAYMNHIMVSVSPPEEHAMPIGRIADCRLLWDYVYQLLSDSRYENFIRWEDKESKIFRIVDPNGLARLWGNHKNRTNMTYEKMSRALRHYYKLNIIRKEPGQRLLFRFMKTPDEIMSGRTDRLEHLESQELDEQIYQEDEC
SPIB, sequence (Q01892 whole entry): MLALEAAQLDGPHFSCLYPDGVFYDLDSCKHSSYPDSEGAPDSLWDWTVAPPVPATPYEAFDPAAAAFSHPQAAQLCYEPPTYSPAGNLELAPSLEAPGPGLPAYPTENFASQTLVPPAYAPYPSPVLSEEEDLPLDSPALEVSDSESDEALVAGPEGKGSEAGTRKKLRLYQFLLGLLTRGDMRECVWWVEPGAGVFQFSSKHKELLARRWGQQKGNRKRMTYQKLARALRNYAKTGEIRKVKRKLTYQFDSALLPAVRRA
ELF4, sequence (Q99607 whole entry): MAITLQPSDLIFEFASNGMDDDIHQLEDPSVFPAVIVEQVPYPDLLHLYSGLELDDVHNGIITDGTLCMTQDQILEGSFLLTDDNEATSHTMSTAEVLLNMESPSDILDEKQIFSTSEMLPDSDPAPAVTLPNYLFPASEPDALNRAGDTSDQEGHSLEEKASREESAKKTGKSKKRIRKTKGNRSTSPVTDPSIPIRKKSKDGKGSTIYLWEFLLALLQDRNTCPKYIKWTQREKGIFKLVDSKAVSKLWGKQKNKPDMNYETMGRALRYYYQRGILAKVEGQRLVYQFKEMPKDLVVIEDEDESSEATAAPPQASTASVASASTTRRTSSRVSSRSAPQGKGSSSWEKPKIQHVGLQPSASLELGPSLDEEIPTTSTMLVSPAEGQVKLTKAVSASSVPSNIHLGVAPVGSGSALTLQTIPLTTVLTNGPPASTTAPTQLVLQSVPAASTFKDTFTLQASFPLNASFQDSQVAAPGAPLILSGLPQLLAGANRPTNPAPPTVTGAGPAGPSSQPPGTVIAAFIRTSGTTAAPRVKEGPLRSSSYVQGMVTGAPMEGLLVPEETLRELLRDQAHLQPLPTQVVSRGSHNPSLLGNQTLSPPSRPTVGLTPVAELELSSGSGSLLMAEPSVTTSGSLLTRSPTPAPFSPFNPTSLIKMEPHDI
ETV5, sequence (P41161 whole entry): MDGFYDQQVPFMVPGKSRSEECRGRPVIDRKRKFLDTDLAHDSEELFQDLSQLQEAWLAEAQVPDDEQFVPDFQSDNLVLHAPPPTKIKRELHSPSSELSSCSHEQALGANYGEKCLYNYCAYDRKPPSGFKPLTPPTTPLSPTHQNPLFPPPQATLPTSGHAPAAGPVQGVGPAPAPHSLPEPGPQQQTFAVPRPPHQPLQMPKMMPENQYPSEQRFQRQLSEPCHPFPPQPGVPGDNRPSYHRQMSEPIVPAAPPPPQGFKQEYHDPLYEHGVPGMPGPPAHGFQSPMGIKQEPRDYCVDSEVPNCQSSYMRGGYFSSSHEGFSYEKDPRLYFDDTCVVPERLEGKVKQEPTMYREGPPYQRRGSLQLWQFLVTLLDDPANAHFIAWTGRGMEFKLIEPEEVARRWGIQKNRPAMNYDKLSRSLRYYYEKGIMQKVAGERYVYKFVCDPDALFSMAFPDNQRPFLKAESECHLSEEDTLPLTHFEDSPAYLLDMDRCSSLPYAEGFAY

## AGGAAC
FLI1
  binding signal: 1.03 fold enrichment (6-mer frequency, TF over GST control)
ELK1
  binding signal: 1.08 fold enrichment (6-mer frequency, TF over GST control)
ERG
  binding signal: 1.05 fold enrichment (6-mer frequency, TF over GST control)
EHF
  binding signal: 1.06 fold enrichment (6-mer frequency, TF over GST control)
SPI1
  binding signal: 1.45 fold enrichment (6-mer frequency, TF over GST control)
SPIB
  binding signal: 1.11 fold enrichment (6-mer frequency, TF over GST control)
ELK3
  binding signal: 1 fold enrichment (6-mer frequency, TF over GST control)
ETV5
  binding signal: 1.1 fold enrichment (6-mer frequency, TF over GST control)
SPIC
  binding signal: 1.23 fold enrichment (6-mer frequency, TF over GST control)
ELF4
  binding signal: 1 fold enrichment (6-mer frequency, TF over GST control)
ETV1
  binding signal: 1.04 fold enrichment (6-mer frequency, TF over GST control)
ETS2
  binding signal: 1.08 fold enrichment (6-mer frequency, TF over GST control)
SPDEF
  binding signal: 1.05 fold enrichment (6-mer frequency, TF over GST control)
ETV3
  binding signal: 1.05 fold enrichment (6-mer frequency, TF over GST control)
ETV6
  binding signal: 1.04 fold enrichment (6-mer frequency, TF over GST control)
